# Screening data: PubChem, The Scripps Research Institute Molecular Screening Center
# In the library only some 1.8% were active in any assay of this set; here they are far more common.
# PP5 primary = blocks human protein phosphatase 5 activity; P53041; purified PP5c, OMFP substrate fluorescence; inhibition, % at 6.7 µM; 320,000 tested, 0.18% active; AID 1987;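 active means inhibition above the campaign's mean inhibition across all tested compounds plus 3 SD, cut at about 9.5% in these data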;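 further: 0% = DMSO only and 100% = 100 µM cantharidin control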
# PME-1 primary = PME-1 (human) inhibition; Q9Y570; recombinant PME-1, FP-Rh probe fluorescence polarization; inhibition, % at 5.9 µM; 320,000 tested, 0.53% active;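 active means inhibition above the campaign mean of all compounds plus 3 SD, cut at about 26% in these data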;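 further: competitive labeling of PME-1 active site by serine hydrolase directed probe; 0% = PME-1 with DMSO and 100% = wells lacking PME-1 enzyme; inhibitors block probe labeling so polarization falls and inhibition rises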
# Target sequence (Q9Y570 whole entry, looked up): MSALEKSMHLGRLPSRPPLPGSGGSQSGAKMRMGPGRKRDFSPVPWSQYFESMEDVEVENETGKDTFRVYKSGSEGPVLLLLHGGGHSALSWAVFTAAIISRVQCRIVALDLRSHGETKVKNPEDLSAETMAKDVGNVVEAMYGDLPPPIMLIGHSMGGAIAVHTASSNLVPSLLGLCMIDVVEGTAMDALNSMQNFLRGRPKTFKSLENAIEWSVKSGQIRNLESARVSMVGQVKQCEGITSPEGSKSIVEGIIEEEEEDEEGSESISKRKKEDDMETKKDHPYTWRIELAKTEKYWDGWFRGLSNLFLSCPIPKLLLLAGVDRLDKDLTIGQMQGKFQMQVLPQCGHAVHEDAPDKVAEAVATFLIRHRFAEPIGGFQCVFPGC
# LYPLA1 inh = LYPLA1 (human) inhibition in PME1 counter-screen | recombinant LYPLA1, FP-Rh probe fluorescence polarization | 320,000 tested, 0.16% active | AID 2174 | O75608 | inhibition, % at 5.9 µM;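 active means inhibition above the mean of all tested compounds plus 3 SD, set per campaign, cut at about 14% in these data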;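 further: inhibitors block serine hydrolase probe labeling of LYPLA1 so polarization falls; 0% = enzyme with DMSO and 100% = wells lacking LYPLA1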
# LYPLA2 inh = blocks human lysophospholipase 2, a PME1 counter-screen; recombinant LYPLA2, FP-Rh probe fluorescence polarization; inhibition, % at 5.9 µM; 320,000 tested, 0.38% active; AID 2177;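 active means inhibition above the screen-wide mean plus 3 SD, limit set per campaign, cut at about 26% in these data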;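 further: 0% = LYPLA2 with DMSO and 100% = wells lacking LYPLA2 enzyme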
# PP1 inh = blocks human PP1-alpha phosphatase, a PP5 counter-screen. P62136. purified PP1alpha, OMFP fluorescence. inhibition, % at 6.7 µM. 320,000 tested, 0.9% active;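 active means inhibition above the mean inhibition of all tested compounds plus 3 SD, computed separately for each screening campaign, cut at about 15% in these data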
# Target sequence (P62136 whole entry, looked up): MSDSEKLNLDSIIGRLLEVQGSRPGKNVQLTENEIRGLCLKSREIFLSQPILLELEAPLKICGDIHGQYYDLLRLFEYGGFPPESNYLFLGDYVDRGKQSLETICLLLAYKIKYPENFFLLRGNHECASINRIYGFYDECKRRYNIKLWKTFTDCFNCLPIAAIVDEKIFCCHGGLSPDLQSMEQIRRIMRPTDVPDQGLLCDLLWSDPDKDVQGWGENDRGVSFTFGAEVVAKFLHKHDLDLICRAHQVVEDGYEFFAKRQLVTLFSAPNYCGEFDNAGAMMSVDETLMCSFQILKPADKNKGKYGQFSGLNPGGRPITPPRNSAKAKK
# Fam108B counter = blocks mouse Fam108B hydrolase in RBBP9 counter-screen; recombinant Fam108B, FP-Rh probe fluorescence polarization; inhibition, % at 9.51 µM; 300,000 tested, 0.33% active;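 active means inhibition above the screen mean inhibition plus 3 SD, computed separately per campaign, cut at about 18% in these data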;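 further: inhibitors lower polarization as less probe binds the enzyme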
# LYPLA2 conf = LYPLA2 (human) inhibition, confirmation counter-screen | shares compounds with LYPLA2 inh | recombinant LYPLA2, FP-Rh probe fluorescence polarization | inhibition, % at 5.9 µM | 1,100 tested, 72% active | AID 2232;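 active means mean inhibition across replicates above the hit cutoff set in the primary screen, cut at about 26% in these data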;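 further: blocked labeling of the enzyme by serine hydrolase FP-Rh probe lowers polarization; 0% = enzyme with DMSO and 100% = wells lacking LYPLA2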
# LYPLA2 ABPP = LYPLA2 (human) inhibition, late stage results; shares compounds with LYPLA2 inh; rhLYPLA2 in mouse brain proteome, gel ABPP FP-Rh; inhibition, % at 20 µM; 150 tested, 30% active;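 active means inhibition of LYPLA2 enzyme probe labeling above about 50%, limit read from the data; inactive means inhibition below that limit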;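 further: loss of FP-Rh probe labeling of the LYPLA2 gel band measured as band density; 0% = DMSO only control band and 100% = blank gel background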
# * marks the source's active call; other numbers are inactive results; / = no result given.
SMILES,PP5 primary,PME-1 primary,LYPLA1 inh,LYPLA2 inh,PP1 inh,Fam108B counter,LYPLA2 conf,others
CCN1C(=O)CC(C(=O)Nc2ccc(F)cc2)SC1=Nc1cccc(OC)c1 (stereo unspecified),1.9,-6.4,2.2,29.0*,0.7,-4.8,7.7,
COc1ccc(N2CCN(C(=O)c3ccc(CNS(=O)(=O)c4cccc(OC)c4)cc3)CC2)cc1,0.8,5.8,0.0,31.2*,-0.1,1.3,16.1,
CCN(Cc1ccccc1)C(=O)C(=O)c1cn(CC(=O)N2CCCC2)c2ccccc12,2.7,1.7,2.3,8.2,-4.2,-1.5,/,
O=S(=O)(c1ccc(NC(=S)N2CCN(c3ccccc3F)CC2)cc1)N1CCOCC1,1.9,4.7,-0.1,38.1*,-0.1,1.2,29.6*,
CCOC(=O)c1cc(-c2ccc(N3CCOCC3)cc2)nn1-c1ccccc1,-1.8,7.5,0.8,1.8,9.4,-0.3,/,
COc1cccc(C(=O)NC(=S)N2CCN(c3ccc(C(F)(F)F)cc3[N+](=O)[O-])CC2)c1,4.3,4.9,3.3,65.1*,4.2,-1.7,51.8*,LYPLA2 ABPP=13.0
CC(C)(C)OC(=O)NC(CCCCNC=O)C(=O)O (stereo unspecified),2.0,2.7,9.2,80.7*,-3.4,3.2,3.3,
O=C(Nc1ncccc1O)c1cccc(S(=O)(=O)N2CCc3ccccc32)c1,-0.7,-2.4,-1.5,26.5*,8.8,4.2,-5.2,
CC(=O)c1c(C)[nH]c(C(=O)COC(=O)CN(C)S(=O)(=O)c2ccc(Cl)cc2)c1C,0.8,17.8,2.8,35.2*,-3.5,-5.9,20.8,
COc1ccc(S(=O)(=O)NCc2ccc(C(=O)N3CCc4ccccc4C3)cc2)cc1,1.2,2.8,3.8,47.8*,-0.2,3.6,56.9*,LYPLA2 ABPP=28.0
Cc1cccc(NC(=O)CN2C(=O)S/C(=C\c3ccc(-c4cccc(C(=O)O)c4C)o3)C2=O)c1,2.5,-7.5,3.1,29.1*,-2.4,-0.7,35.2*,
COc1cc(/C=N/N=C(N)N)ccc1OCc1ccc(Cl)cc1,2.4,8.6,-2.0,1.7,13.5,-0.1,/,
COc1cc2[nH]c(C(=O)N3CCC(Cc4ccccc4)CC3)cc2c(OC)c1OC,3.6,-5.5,-2.5,33.5*,2.8,3.5,19.6,
CCn1c2ccccc2c2cc(NC(=O)c3cccc([N+](=O)[O-])c3C)ccc21,3.7,2.4,-2.4,7.2,5.0,10.0,/,
Cc1ncc([N+](=O)[O-])n1CC(=O)Nc1ccc(F)c(Cl)c1,0.7,-8.8,5.5,34.3*,-0.8,1.5,61.4*,LYPLA2 ABPP=49.0
O=C(Cc1ccc(-n2c(=O)[nH]c3ccsc3c2=O)cc1)N1CCN(c2ccc(Cl)cc2)CC1,-2.5,-2.6,2.2,30.9*,-7.0,4.3,28.6*,
COc1ccc(-n2c(SCC(=O)NCc3cccs3)nc3[nH]ncc3c2=O)cc1,-0.1,-0.6,0.5,-1.9,-3.0,1.8,/,
Cc1c(Cl)cccc1NC(=O)COC(=O)c1ccc(CN2CCCC2=O)cc1,-0.2,-2.5,-0.7,-5.0,-4.2,/,/,
O=C(CNS(=O)(=O)c1c(Cl)cccc1Cl)N1CCCCCC1,0.6,0.5,4.0,0.6,0.7,0.4,/,
CCOC(=O)C1=C(COC(=O)Cc2c(F)cccc2Cl)NC(=O)NC1C (stereo unspecified),2.3,-4.5,2.5,-3.7,-3.7,/,/,
C[C@@H](NC(=O)Cn1ccc(N)nc1=O)c1cccc2ccccc12,2.4,-1.5,4.2,5.7,-1.3,/,/,
CCc1ccc(C(=O)Cn2ncc(Cl)c(Cl)c2=O)cc1,1.1,-9.8,-4.0,31.4*,-6.5,-5.9,35.0*,
CO/N=C/c1ccc(N2CCN(C(=O)c3ccc(C)cc3)CC2)c([N+](=O)[O-])c1,1.6,4.6,2.9,36.6*,1.9,2.0,38.7*,
COc1ccccc1NS(=O)(=O)c1cc(NC(=O)Nc2ccccc2)ccc1N1CCCCC1,2.5,-42.5,-37.2,-50.0,1.1,-15.1,/,
Cc1cc(F)ccc1NCc1cc2c(cc1[N+](=O)[O-])OCO2,5.7,2.8,3.4,26.9*,3.3,6.0,7.8,
SMILES,PP5 primary,PME-1 primary,LYPLA1 inh,LYPLA2 inh,PP1 inh,Fam108B counter,LYPLA2 conf,others
COc1cc(C2C(C(=O)c3ccco3)=C(O)C(=O)N2c2cc(C)on2)cc(Br)c1O (stereo unspecified),0.2,-3.7,-0.1,2.4,-0.9,2.7,/,
c1ccc(OCCN2CCN(Cc3nc(-c4ccc5c(c4)OCO5)no3)CC2)cc1,4.0,6.0,-2.2,25.9*,1.1,-0.2,25.5,
O=C(NCc1ccccn1)c1cccc(S(=O)(=O)Nc2ccccc2Cl)c1,-1.8,7.6,-0.6,0.4,-3.7,/,/,
Brc1ccc(C[n+]2ccccc2)cc1,-0.3,-3.6,-1.3,-5.2,-0.3,-2.6,/,
O=C(NCc1ccc2c(c1)OCO2)C1CCC(CNS(=O)(=O)c2cccc3nsnc23)CC1 (stereo unspecified),-1.4,5.9,0.2,34.5*,3.0,1.2,38.5*,
COc1ccc(N2CCN(C(=O)c3ccc(CNc4c(N5CCOCC5)c(=O)c4=O)cc3)CC2)cc1,-2.8,-3.3,1.4,51.5*,-4.7,3.2,58.0*,LYPLA2 ABPP=35.0
Cc1[nH]c2ccccc2c1/C=N/n1cnnc1,2.0,3.9,-1.4,-0.6,-4.9,1.7,/,
O=C1NCCCCC1NS(=O)(=O)c1ccc(F)c(F)c1 (stereo unspecified),-0.8,0.4,-3.4,-2.9,-4.2,-3.9,/,
COc1ccc(C(=O)O/N=C(\C)c2nccs2)cc1,-1.5,7.1,10.2,30.3*,-0.4,3.5,29.1*,
COc1ccc(N2CCN(C(=O)c3ccc(-c4ccccc4)cc3)CC2)cc1,-0.1,-0.3,1.2,34.3*,-2.5,2.8,34.8*,
CC1(c2ccccc2)NC(=O)N(CC(=O)N2CCN(S(=O)(=O)c3ccccc3[N+](=O)[O-])CC2)C1=O (stereo unspecified),1.0,-0.5,0.6,3.6,-1.9,-1.1,/,
CCOc1ccc(NC(=O)C(=O)NCCN2CCN(S(=O)(=O)c3ccc(C)cc3)CC2)cc1,3.1,-3.1,2.2,-0.7,-3.4,0.5,/,
O=C1c2cccc3c([N+](=O)[O-])ccc(c23)C(=O)N1O,0.7,-0.5,0.9,23.3,9.1,4.5,/,
Cc1ccc(S[C@@H](CCN2CC[C@H](C(C)(C)C)CCC2=O)c2ccccc2)cc1,2.9,-4.4,-0.1,-6.6,-2.0,1.1,/,
